What was measured:
Experiment in all cases: log2 ratio of Biotin-Ahx-Ub-VS probe labelling (fragment/DMSO); higher = less target engagement (more negative = stronger competition), active = hit call of the paper (q ≤ 0.05, log2 ratio ≤ -1)
Settings in all cases: compound concentration: 200 uM; treatment time: 3 h
USP34 = USP34 (UniProt Q70CQ2)
In short: (§1)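 HEK293T lysate, 495 µg per sample in Tris/CHAPS/IGEPAL buffer with protease inhibitors, was treated in triplicate with fragment at 200 µM or vehicle for 3 h and then with Biotin-Ahx-Ub-VS at 0.5 µM final for 1 h. Labelled DUBs were NeutrAvidin-enriched, digested with LysC and trypsin, and run by diaPASEF LC-MS/MS. Spectronaut label-free quantities were global-median-normalised, and values are average log2 fragment/vehicle ratios by unpaired t-test on proteins with ≥2 unique peptides.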

USP36 = molecular target: T1, USP36 (UniProt Q9P275)
T1 sequence (whole entry): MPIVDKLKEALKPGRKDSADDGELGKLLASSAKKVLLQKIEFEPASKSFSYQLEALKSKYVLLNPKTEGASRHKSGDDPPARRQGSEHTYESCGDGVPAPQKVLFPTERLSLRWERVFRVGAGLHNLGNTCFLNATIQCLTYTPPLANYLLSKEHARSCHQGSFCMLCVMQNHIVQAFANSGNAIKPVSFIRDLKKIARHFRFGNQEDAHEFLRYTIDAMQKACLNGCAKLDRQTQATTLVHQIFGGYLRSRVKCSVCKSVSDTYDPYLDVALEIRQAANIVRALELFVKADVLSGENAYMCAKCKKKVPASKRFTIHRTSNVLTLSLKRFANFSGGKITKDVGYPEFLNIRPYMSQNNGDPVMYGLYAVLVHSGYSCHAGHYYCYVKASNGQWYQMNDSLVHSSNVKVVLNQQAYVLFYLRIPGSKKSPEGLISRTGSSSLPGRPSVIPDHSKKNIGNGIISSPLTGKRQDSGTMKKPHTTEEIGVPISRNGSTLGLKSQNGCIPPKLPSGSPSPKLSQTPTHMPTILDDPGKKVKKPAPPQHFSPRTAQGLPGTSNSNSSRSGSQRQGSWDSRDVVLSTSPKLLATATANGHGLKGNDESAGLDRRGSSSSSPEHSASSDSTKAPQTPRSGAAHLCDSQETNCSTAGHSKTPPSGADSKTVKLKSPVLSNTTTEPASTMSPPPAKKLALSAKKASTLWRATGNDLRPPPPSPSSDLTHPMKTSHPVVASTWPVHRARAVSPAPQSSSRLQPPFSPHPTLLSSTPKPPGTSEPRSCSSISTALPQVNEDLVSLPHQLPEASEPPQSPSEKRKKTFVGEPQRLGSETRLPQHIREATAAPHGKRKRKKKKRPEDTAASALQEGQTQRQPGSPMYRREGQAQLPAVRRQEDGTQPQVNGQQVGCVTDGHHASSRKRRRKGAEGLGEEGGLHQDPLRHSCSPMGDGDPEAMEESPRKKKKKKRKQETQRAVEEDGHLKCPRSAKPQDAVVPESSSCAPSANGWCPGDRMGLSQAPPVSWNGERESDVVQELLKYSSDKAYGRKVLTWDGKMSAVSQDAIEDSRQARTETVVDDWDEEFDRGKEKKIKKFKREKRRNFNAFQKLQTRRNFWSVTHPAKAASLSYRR
In short: as §1

USP38 = molecular target: T2, USP38 (UniProt Q8NB14)
T2 sequence (whole entry): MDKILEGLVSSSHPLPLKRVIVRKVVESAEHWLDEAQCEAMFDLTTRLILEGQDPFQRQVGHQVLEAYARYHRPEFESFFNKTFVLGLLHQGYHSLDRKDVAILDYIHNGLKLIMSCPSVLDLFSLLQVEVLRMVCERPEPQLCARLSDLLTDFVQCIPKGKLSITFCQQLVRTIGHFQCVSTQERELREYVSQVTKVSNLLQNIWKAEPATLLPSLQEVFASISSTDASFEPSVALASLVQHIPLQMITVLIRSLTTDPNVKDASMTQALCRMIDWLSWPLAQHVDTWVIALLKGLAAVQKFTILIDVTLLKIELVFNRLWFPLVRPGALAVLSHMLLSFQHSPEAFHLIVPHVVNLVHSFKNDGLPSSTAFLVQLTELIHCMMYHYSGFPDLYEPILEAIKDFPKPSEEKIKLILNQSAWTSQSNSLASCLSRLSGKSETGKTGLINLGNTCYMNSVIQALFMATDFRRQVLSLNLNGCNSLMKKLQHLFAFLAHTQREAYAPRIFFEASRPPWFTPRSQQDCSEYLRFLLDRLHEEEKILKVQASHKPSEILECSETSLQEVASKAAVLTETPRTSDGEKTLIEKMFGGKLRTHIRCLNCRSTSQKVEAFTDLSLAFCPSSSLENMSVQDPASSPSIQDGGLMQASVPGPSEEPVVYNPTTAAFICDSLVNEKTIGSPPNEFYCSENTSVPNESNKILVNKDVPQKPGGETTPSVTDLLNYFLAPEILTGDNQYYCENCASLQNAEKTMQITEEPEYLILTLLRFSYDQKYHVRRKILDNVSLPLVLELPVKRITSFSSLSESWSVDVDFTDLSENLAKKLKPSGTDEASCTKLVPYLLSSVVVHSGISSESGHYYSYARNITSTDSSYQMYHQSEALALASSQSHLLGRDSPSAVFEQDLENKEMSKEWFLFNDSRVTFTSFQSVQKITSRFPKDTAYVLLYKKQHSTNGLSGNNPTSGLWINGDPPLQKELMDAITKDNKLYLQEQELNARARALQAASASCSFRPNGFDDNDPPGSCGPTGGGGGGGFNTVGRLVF
In short: as §1

USP39 = molecular target: T3, USP39 (UniProt Q53GS9)
T3 sequence (whole entry): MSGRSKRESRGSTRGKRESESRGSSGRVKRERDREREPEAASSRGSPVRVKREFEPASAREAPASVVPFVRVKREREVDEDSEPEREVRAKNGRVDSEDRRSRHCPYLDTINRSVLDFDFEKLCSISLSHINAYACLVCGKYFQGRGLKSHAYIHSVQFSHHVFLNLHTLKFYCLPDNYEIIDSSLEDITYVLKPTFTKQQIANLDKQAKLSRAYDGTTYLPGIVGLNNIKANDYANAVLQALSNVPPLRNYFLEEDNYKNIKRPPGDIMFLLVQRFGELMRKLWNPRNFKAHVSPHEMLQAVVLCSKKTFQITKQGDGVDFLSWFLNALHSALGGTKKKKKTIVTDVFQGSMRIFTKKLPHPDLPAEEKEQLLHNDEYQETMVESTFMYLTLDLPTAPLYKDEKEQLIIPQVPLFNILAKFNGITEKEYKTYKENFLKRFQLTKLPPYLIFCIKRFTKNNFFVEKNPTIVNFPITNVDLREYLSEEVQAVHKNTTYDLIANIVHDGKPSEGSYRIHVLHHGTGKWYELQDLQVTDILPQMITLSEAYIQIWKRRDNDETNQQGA
In short: as §1

USP4 = molecular target: T4, USP4 (UniProt Q13107)
T4 sequence (whole entry): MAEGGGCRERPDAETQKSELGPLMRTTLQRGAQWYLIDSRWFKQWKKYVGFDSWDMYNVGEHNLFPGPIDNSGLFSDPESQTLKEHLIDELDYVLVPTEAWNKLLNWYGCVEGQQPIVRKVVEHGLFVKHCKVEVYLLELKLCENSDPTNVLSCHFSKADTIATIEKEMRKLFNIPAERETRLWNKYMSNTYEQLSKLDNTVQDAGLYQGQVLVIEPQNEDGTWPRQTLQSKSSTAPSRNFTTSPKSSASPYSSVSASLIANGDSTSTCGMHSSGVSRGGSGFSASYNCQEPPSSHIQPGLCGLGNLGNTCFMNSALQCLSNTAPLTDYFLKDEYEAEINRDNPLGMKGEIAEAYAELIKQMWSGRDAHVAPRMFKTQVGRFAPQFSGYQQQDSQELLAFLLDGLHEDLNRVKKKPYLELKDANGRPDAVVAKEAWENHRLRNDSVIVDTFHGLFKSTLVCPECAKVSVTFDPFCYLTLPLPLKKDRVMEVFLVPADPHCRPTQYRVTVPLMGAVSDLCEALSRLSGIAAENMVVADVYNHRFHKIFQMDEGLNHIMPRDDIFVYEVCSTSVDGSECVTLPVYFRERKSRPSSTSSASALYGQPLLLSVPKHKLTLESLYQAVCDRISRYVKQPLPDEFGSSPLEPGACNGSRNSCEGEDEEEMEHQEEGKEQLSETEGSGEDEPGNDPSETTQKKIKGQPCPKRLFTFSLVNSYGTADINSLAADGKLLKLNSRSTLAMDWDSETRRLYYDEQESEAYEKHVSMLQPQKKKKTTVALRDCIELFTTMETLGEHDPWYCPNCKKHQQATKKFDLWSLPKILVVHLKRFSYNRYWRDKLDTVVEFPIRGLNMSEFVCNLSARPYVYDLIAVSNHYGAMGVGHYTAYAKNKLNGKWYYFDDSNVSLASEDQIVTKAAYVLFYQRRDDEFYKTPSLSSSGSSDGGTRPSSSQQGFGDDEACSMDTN
In short: as §1

Measured: log2 ratio of Biotin-Ahx-Ub-VS probe labelling

Sequence of USP34 (Q70CQ2 whole entry, the tested form may be a part): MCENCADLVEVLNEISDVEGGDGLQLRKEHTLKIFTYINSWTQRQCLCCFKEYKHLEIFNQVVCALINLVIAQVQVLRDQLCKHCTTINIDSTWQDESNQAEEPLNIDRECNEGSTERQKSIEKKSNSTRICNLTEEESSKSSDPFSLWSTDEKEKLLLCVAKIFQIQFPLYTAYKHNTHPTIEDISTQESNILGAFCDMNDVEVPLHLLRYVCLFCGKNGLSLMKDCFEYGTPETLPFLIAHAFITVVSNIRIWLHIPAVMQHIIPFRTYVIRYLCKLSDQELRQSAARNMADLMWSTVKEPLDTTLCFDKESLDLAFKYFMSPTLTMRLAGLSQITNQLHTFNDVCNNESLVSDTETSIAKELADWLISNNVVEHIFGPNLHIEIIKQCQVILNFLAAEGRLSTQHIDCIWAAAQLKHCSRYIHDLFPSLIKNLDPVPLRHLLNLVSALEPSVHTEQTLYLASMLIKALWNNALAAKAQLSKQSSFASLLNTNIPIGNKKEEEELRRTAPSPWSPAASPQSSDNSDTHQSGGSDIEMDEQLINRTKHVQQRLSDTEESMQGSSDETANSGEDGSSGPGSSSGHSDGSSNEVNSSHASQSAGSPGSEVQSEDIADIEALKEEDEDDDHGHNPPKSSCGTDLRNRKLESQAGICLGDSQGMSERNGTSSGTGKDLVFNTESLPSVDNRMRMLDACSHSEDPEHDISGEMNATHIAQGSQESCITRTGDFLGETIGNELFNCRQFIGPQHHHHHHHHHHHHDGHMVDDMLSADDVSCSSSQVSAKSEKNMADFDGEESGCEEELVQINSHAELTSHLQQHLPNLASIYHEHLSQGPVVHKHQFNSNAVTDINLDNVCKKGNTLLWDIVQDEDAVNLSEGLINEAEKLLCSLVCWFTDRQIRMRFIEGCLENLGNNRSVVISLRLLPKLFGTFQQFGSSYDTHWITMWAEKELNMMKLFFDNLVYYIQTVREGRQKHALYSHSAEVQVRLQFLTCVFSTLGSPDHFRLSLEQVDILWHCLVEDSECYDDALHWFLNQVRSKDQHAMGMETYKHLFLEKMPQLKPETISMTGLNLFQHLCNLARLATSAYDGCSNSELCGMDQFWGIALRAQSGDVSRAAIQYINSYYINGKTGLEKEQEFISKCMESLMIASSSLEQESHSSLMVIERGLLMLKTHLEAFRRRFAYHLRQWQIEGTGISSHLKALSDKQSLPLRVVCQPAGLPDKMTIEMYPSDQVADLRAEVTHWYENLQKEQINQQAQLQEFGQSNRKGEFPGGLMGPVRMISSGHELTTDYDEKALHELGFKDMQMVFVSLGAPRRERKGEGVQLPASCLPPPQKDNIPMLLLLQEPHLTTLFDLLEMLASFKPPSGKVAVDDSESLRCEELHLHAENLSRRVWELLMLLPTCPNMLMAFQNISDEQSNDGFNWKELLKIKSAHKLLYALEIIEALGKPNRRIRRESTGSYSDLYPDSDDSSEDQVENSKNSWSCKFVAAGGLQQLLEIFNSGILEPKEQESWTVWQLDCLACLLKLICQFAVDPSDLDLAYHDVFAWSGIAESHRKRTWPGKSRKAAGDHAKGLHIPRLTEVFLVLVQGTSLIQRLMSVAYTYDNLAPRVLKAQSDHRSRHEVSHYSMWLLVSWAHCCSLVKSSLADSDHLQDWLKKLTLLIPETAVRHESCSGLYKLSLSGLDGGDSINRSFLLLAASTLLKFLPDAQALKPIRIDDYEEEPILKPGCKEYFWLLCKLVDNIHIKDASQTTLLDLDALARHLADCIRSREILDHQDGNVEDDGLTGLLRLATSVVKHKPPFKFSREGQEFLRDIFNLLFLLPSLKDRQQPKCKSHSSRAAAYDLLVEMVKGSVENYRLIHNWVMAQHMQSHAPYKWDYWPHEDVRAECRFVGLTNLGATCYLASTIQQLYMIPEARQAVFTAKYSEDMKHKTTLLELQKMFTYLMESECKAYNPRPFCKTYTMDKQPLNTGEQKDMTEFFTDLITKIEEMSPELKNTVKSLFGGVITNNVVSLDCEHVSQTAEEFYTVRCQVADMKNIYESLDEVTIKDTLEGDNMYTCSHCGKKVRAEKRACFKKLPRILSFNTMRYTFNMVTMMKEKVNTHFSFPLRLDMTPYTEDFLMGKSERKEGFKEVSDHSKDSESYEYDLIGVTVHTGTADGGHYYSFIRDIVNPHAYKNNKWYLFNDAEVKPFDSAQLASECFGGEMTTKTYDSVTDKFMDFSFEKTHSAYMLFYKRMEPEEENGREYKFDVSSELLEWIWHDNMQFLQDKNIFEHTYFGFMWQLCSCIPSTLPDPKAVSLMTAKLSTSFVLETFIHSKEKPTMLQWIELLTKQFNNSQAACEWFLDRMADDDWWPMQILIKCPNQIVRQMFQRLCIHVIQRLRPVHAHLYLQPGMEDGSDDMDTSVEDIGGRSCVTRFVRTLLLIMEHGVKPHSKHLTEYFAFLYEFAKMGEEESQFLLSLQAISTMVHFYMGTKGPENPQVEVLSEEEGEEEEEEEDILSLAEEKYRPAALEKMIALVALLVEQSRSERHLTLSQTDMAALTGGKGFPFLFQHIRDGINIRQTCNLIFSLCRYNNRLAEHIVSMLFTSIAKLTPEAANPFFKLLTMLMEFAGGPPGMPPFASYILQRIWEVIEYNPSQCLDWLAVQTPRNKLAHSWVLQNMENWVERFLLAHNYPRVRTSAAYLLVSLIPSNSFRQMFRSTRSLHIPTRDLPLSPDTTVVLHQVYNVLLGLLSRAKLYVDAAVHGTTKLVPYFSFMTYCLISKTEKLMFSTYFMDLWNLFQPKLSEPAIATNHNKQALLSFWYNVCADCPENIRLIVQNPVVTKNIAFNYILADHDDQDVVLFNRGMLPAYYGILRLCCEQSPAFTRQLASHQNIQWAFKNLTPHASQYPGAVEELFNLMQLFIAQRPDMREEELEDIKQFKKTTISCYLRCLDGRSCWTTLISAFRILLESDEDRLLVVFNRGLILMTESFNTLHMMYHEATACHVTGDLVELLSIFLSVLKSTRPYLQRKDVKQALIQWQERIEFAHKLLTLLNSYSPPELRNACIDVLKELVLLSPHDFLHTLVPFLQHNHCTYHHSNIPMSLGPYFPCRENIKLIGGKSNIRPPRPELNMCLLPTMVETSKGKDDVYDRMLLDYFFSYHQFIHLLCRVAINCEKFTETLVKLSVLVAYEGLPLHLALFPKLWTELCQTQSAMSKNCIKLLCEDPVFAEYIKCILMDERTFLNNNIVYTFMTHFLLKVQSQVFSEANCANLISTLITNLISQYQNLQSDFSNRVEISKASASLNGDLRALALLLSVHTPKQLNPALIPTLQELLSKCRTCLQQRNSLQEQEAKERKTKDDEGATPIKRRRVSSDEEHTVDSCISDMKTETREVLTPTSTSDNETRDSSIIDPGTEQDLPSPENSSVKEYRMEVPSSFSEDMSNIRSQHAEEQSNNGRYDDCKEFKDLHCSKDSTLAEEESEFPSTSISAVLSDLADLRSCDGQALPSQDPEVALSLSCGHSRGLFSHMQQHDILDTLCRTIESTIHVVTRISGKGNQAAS

O=C(O)C1Cc2ccccc2CN1C(=O)CCl (stereo not given)
inactive: USP34 -0.101 | USP36 -0.224 | USP38 -0.252 | USP39 -0.281 | USP4 -0.207

Reference: the supplement of paper PMC11732987, “Enantioselective OTUD7B fragment discovery through chemoproteomics screening and high-throughput optimisation” (Communications Chemistry, 2025)
